The record followed here is PubChem BioAssay.

Each structure is given as a SMILES string. The source made the active and inactive calls.

The nature of assay [1]: small molecules captured by biotinylated probe aFSTL3 – biochemical, small-molecule microarray, fluorescence 635/667, stem cell growth factor project, primary screen (AID 1064).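 Note: measures binding of the biotinylated anti-FSTL3 antibody to printed compounds.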 Particulars: higher = more signal.
Assay [2] can be described thus: binders from COS7 lysate, DM2A8 probe, primary screen, torsin A project, cell lysate, small-molecule microarray, fluorescence 635/667 (AID 1065). Particulars: higher = more signal, COS7 lysate expressing mutant human TOR1A.
The nature of assay [3]: small molecules captured by biotinylated probe aFGF2 – biochemical, small-molecule microarray, fluorescence 635/667, stem cell growth factor project, primary screen (AID 1067).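 Note: measures binding of biotinylated aFGF2 protein to printed compounds on slides; z-score merges feature fluorescence and signal-to-noise across triplicate slides.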 Particulars: higher = more signal.
Assay [4] is described as follows: small molecules captured by biotinylated probe aFGF10 – biochemical, small-molecule microarray, fluorescence 635/667, stem cell growth factor project, primary screen (AID 1071).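 Note: score merges 667 nm spot intensity and signal to noise from triplicate slides.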 Particulars: higher = more signal.
The target in assay [5] is Neurogenic locus notch homolog protein 2 (Homo sapiens) (UniProt Q04721). In words: small molecules binding Notch2 protein – biochemical, small-molecule microarray, 635 nm fluorescence, stem cell growth factors, primary screen (AID 1073). Particulars: higher = more signal.
For assay [6], the target named is Pro-neuregulin-1, membrane-bound isoform (Homo sapiens) (UniProt Q02297). Description: small molecules binding neuregulin-1 protein – biochemical, small-molecule microarray, fluorescence 635/667, psychiatric disease protein project, primary screen (AID 1075).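 Note: score combines 667 nm spot fluorescence with signal to noise.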 Particulars: NRG1 binding, 635 nm fluorescence, higher = more signal.
The subject of assay [7] is Neuregulin-1 EGF-like domain. Description: small molecules binding NRG1 EGF domain – biochemical, small-molecule microarray, 635 nm fluorescence, primary screen (AID 1081).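 Note: binding of the protein to compounds printed on small-molecule microarray slides.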 Particulars: higher = more signal.
A short description of assay [8]: FRG1 expression reporter modulators in myotubes – cell-based, C2C12 myotubes, firefly/Renilla luciferase, luminescence, FRG1 inhibition for FSHD, primary screen (AID 1084). Particulars: FRG1 promoter luciferase, higher = more signal, called active from +8 up or from −8 down.
A short description of assay [9]: small molecules captured by biotinylated probe aFST – biochemical, small-molecule microarray, fluorescence 635/667, stem cell growth factor project, primary screen (AID 1086).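 Note: score merges 667 nm fluorescence with signal-to-noise of each printed compound spot.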 Particulars: higher = more signal.
Assay [10] can be described thus: binders of probe aHhip on microarray, primary screen, stem cell growth factor project, biochemical, small-molecule microarray, fluorescence 635/667 (AID 1087).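 Note: score merges spot fluorescence at 667nm with spot signal to noise ratio.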 Particulars: higher = more signal.
Assay [11] has as its system PRMT1 (protein arginine N-methyltransferase 1). In words: small molecules binding arginine methyltransferase PRMT1 – biochemical, small-molecule microarray, 635 nm fluorescence, primary screen (AID 1088).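 Note: binding of Prmt1 protein to compounds spotted on small-molecule microarray slides.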 Particulars: higher = more signal.
The nature of assay [12]: growth effects on S. cerevisiae YJM789 – YJM789 clinical isolate, OD600, 24 h, basal, primary screen (AID 1089).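 Note: growth of clinical yeast isolate S. cerevisiae YJM 789 seeded 1000 cells per well; test concentration not given here.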 Particulars: higher = more signal, called active from +8 up or from −8 down.
A short description of assay [13]: S. pombe growth modifiers, basal conditions – strain 972, OD600, 24 h, no modulator, primary screen (AID 1090).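 Note: basal condition with compound alone and no growth modifier present; test concentration not given here.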 Particulars: S. pombe 972 growth, higher = more signal, called active from +8 up or from −8 down.
Assay [14] in a line: budding yeast growth modifiers under rapamycin – strain BY4716, OD600, 96 h, primary screen (AID 1091). Note: test concentration not given here. Particulars: S. cerevisiae BY4716 + rapamycin, higher = more signal, called active from +8 up or from −8 down.
Assay [15] deals with Torsin-1A-interacting protein 2 (Homo sapiens) (UniProt Q8NFQ8). In words: small molecules binding lysate-expressed LULL1 – cell lysate, human LULL1 lysate, 635/667 nm fluorescence, primary screen (AID 1092).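 Note: probe is lysate of COS7 cells overexpressing human LULL1; score merges per-feature 667 nm fluorescence with signal-to-noise.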 Particulars: small-molecule microarray, hLULL1 lysate binding, 635 nm fluorescence; higher = more signal.
A short description of assay [16]: optical density change of DRC41 E. coli – strain DRC41, OD650, 24 h, E. coli filamentation project, primary screen (AID 1093).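 Note: MC1000 strain lacking acrAB efflux and sulA so SOS filamentation is blocked; test concentration not given here.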 Particulars: E. coli DRC41 growth, higher = more signal, called active from +8 up or from −8 down.
A short description of assay [17]: probe aLefty2 binding to arrayed compounds – biochemical, biotinylated probe, 635/667 nm fluorescence, primary screen (AID 1094).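 Note: score merges spot fluorescence near 667 nm with spot signal-to-noise ratio.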 Particulars: small-molecule microarray, higher = more signal.
Assay [18] relates to Noggin (protein binding on small-molecule microarray). Description: small molecules binding Noggin protein – biochemical, 635/667 nm fluorescence, primary screen (AID 1095).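 Note: score merges 667 nm feature fluorescence with signal to noise over triplicate slides.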 Particulars: 635 nm fluorescence, higher = more signal.
For assay [19], the target named is Neurogenic locus notch homolog protein 3 (Homo sapiens) (UniProt Q9UM47). In words: small molecules binding NOTCH3 protein – biochemical, 635/667 nm fluorescence, primary screen (AID 1096). Particulars: small-molecule microarray, 635 nm fluorescence, higher = more signal.
Assay [20] is described as follows: probe aEGFR binding to arrayed compounds – biochemical, biotinylated probe, 635/667 nm fluorescence, primary screen (AID 1097).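 Note: probe is a biotinylated anti-EGFR antibody binding compounds printed on slides; score combines fluorescence near 667 nm and signal to noise of each spot.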 Particulars: small-molecule microarray, higher = more signal.

Chain of Neurogenic locus notch homolog protein 3 (Homo sapiens) (Q9UM47 whole entry, looked up): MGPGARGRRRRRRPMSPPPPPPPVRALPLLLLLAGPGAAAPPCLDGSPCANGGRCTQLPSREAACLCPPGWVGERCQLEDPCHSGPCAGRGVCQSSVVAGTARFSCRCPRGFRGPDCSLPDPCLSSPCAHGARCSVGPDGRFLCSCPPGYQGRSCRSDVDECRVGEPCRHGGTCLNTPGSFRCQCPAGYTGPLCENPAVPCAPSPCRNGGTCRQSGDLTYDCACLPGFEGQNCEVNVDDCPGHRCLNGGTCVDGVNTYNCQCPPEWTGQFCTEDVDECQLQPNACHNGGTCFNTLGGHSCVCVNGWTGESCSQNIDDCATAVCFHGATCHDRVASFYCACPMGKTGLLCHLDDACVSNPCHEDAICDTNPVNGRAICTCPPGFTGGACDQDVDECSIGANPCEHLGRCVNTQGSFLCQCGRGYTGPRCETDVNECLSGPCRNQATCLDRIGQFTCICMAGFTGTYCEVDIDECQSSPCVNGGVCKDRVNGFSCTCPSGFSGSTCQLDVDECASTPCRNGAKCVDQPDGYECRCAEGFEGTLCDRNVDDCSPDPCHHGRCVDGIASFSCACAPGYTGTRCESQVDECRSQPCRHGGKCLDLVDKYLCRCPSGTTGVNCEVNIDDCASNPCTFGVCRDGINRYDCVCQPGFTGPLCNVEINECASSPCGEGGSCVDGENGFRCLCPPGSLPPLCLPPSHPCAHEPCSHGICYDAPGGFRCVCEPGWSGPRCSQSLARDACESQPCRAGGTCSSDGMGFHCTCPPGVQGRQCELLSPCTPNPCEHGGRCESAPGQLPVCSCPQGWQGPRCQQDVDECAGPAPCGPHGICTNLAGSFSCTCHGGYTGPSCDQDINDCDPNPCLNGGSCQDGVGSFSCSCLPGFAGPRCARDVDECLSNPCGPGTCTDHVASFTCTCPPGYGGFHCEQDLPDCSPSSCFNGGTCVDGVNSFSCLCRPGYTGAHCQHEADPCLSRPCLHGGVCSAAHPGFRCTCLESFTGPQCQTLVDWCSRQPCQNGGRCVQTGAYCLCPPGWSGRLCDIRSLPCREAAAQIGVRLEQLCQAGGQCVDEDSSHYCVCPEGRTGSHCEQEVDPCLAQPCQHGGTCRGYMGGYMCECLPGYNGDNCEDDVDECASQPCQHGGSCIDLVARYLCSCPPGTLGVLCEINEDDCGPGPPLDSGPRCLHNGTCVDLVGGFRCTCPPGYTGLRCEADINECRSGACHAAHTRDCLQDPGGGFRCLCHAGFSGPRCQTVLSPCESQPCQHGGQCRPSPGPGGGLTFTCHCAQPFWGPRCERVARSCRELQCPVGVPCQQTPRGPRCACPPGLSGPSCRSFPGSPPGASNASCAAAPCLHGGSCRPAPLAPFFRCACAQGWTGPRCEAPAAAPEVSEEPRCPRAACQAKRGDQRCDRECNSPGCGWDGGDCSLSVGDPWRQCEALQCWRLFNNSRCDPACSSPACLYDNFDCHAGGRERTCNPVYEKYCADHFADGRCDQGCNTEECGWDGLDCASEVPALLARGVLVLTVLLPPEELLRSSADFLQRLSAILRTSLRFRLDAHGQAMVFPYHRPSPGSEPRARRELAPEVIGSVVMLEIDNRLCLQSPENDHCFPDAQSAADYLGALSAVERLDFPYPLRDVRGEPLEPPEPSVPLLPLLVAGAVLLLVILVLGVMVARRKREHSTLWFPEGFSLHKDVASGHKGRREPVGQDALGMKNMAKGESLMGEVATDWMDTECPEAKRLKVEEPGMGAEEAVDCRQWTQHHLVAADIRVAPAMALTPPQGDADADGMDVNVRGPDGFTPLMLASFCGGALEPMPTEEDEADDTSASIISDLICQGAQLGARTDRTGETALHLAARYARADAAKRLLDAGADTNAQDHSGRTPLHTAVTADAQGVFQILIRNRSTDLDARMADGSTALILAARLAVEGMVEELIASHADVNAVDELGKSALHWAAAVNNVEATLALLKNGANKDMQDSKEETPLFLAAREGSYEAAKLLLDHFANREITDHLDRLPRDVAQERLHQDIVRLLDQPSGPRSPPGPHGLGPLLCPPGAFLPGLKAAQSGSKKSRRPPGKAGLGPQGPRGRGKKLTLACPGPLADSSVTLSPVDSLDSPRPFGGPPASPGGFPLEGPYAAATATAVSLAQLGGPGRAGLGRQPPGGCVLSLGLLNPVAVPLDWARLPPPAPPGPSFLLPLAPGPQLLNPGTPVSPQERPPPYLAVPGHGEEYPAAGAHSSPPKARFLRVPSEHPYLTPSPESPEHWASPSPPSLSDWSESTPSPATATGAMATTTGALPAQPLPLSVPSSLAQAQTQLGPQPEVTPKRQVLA
Chain of Neurogenic locus notch homolog protein 2 (Homo sapiens) (Q04721 whole entry, looked up, canonical isoform): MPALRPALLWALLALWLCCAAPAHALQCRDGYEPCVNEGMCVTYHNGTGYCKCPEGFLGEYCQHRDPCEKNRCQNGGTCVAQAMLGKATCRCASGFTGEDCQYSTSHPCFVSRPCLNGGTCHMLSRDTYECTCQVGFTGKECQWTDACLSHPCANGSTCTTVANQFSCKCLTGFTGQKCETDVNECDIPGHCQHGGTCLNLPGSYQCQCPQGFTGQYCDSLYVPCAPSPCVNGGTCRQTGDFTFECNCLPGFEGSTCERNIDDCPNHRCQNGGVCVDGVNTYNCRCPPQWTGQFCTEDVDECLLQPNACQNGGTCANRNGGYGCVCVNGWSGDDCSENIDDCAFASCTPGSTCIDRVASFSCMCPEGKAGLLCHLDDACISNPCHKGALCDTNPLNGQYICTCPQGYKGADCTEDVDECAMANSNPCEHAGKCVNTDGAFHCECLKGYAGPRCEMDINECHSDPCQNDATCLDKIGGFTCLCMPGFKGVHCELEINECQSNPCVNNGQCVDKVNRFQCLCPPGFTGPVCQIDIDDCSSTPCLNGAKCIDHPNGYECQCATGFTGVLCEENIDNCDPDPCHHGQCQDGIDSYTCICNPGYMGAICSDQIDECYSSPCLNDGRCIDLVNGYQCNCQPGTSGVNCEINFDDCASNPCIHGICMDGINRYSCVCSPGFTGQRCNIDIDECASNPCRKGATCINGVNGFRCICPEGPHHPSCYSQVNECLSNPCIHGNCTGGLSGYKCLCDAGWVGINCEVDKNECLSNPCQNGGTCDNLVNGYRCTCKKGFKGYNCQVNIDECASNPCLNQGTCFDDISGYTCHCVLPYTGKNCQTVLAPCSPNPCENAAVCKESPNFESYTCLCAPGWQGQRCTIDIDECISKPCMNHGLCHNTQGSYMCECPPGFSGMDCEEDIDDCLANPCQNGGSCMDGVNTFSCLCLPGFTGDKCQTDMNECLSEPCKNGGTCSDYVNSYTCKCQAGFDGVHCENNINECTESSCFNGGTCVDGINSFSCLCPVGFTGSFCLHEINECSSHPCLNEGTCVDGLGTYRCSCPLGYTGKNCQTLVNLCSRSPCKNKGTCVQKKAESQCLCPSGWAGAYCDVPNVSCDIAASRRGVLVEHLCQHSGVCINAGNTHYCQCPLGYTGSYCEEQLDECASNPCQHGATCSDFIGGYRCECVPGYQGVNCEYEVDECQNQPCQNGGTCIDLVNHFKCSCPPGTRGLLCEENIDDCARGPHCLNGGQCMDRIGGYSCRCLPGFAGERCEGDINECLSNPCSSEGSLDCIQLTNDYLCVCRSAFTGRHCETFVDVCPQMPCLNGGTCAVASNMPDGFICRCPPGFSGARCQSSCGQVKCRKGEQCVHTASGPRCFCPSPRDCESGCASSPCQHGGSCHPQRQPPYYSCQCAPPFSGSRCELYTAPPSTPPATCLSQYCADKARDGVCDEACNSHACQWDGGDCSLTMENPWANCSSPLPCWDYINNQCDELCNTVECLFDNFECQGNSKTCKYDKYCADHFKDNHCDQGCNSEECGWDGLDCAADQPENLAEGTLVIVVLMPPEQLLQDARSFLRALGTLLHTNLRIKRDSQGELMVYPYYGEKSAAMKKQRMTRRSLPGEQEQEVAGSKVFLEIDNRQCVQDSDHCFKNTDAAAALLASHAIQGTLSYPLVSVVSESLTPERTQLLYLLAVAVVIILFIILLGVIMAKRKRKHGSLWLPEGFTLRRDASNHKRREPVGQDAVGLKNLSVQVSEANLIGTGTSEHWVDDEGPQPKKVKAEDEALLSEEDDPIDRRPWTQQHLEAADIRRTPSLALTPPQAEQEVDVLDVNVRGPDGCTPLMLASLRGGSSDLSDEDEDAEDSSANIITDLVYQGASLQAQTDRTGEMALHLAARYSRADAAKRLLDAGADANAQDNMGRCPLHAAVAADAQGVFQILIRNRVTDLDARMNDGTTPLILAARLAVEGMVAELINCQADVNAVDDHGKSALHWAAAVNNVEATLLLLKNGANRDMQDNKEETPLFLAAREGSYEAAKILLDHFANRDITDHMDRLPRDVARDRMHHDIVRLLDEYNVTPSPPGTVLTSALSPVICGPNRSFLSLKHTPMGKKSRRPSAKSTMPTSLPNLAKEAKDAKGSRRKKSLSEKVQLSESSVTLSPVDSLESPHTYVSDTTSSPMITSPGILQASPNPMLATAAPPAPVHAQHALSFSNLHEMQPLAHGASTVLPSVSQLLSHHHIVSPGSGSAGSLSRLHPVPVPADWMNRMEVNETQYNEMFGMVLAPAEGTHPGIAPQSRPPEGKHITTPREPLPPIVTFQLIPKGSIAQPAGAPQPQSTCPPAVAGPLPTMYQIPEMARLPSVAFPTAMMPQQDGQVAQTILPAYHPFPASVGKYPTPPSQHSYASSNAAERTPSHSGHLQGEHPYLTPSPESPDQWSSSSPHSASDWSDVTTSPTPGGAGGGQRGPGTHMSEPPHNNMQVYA

For `CC(C)[C@@H](C(=O)O)n1cc(-c2ccccc2)nn1`, the composite z-score in assay [1] was 0.272; in assay [2] it was 0.692; in assay [3], -0.0894; in [4] it was 0.779; in assay [5], 0.964; in assay [6], 0.648. Further, the composite z-score in [7] was 1.08; in assay [9], 0.874; in [10] it was -0.0645; in [11], 0.0283; in assay [15], 1.19; in [17], -0.0623. Besides, the values for the composite z-score in [18], in assay [19] and in assay [20] were 0.192, 0.938 and 0.125, respectively. Further, the z-score in assay [8] was 0.736 (inactive); in assay [12] it was -0.0149 (inactive); in [13] it was -0.0883 (inactive); in assay [14], -0.244 (inactive); in [16], -1.44 (inactive).

With `CCOC(=O)C[C@H]1[C@H](OC(=O)Cc2ccc3c(c2)OCO3)[C@@H](NC(=O)c2ccccc2)c2cc(OCCCO)ccc2N1C(=O)Cc1ccc(OC)cc1`, the composite z-score is -0.483 in assay [1]; 0.147 in assay [2]; -0.0038 in assay [3]; 0.306 in assay [4]; 0.523 in assay [5]; 0.726 in assay [6]. The composite z-score in assay [7] was 0.049; in assay [9] it was -0.249; in [10] it was -0.261; in assay [11] it was 0.498; in assay [15], 0.837; in [17] it was -0.0915. The composite z-score in [18] was 0.0752; in assay [19], 0.206; in assay [20], -0.0978. Further, the z-score in [8] was -2.56 (inactive); in assay [12], -2.62 (inactive); in assay [13], -0.91 (inactive); in assay [14], -0.602 (inactive); in [16], -0.429 (inactive).

Take `C=CC[C@]1(C(=O)NCc2ccccc2)COC(c2ccc(OCCCO)cc2)=N1`: the composite z-score is 2.17 in assay [1]; 2.12 in assay [2]; -0.008 in assay [3]; -0.588 in assay [4]; -0.813 in assay [5]; 1.09 in [6]. Moreover, the composite z-score in assay [7] was 0.521; in assay [9], 0.946; in assay [10], -0.335; in assay [11], 0.822; in [15], 2.87; in assay [17], 0.843. The composite z-score in [18] was -1; in [19], -0.447; in assay [20], -0.0675. Also, the z-score in assay [8] is 0.235 (inactive); in [12], -1.4 (inactive); in assay [13], -4.95 (inactive); in assay [14], -1.22 (inactive); in [16] it was 1.34 (inactive).

With `C=C(COC)/C(=C/C[C@H](OC(=O)c1ccncc1)c1cccc(OCCO)c1)c1cnc2ccccc2c1`, the composite z-score in [1] is -0.125; in assay [2], 0.544; in assay [3], -0.103; in [4], 0.427; in assay [5] it was 1.41; in [6] it was 1.3. Moreover, the composite z-score is 1.28 in [7]; 0.841 in [9]; -0.134 in [10]; 1.54 in assay [11]; 1.75 in [15]; 0.0333 in assay [17]. In addition, the composite z-score in [18] is 1.53; in assay [19], 1.03; in assay [20], -0.0025. Also, the z-score in assay [8] is 2.63 (inactive); in assay [12] it was -2.15 (inactive); in assay [13], -0.677 (inactive); in [14], 0.0694 (inactive); in [16], -0.0055 (inactive).

Consider `O=C1OCCC=C[C@H]2OC34C=CCN(CCN5CCOCC5)C(=O)[C@H]3N(CCCO)C(=O)[C@@H]4C12` (stereo not given in full), for which the composite z-score was -0.0143 in [1]; -2.48 in assay [2]; -0.14 in [3]; -0.776 in assay [4]; -0.956 in [5]; 0.399 in [6]. Besides, the composite z-score is -0.873 in assay [7]; -0.272 in assay [9]; -0.0994 in assay [10]; 0.0132 in assay [11]; 2.98 in assay [15]; -0.257 in assay [17]. Further, the composite z-score is -0.293 in [18], 0.329 in assay [19] and -0.166 in assay [20]. The z-score in assay [8] was 0.122 (inactive); in assay [12], -0.728 (inactive); in [13], -1.14 (inactive); in [14], 0.229 (inactive); in assay [16] it was 0.922 (inactive).
